Reference: the supplement of paper PMC10849652
About 7,900 targets were measured; listed, in parts, are those with a hit and a random draw of the rest. About 0.6% of all pairs of compound and target were hits.

These targets were tested with O=C(CCCCCCNC(=O)c1cnc(N(c2ccccc2)c2ccccc2Cl)nc1)NO [citarinostat] (assay: log2 fold change, soluble protein after heating vs DMSO (PISA); higher = thermal stabilisation; K562 cells, 10 uM, 30 min; active = over 0.2 and 3.5 SD of the protein, either way, in both replicates (recomputed)).
Procedure, shortened: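 K562 cells at 2×10^6 cells/mL were exposed to 10 μM compound for 30 min, then aliquots were heated for 3 min across 48°C-58°C, pooled, and extracted in PBS containing 0.5% NP-40 at 4°C. The supernatant after 21,000xg for 90 min was taken as soluble protein and measured by TMTpro 16plex LC-MS/MS with channel sums equalised. Thermal stability is reported relative to control samples, with values from duplicates. Fold changes are given on a log2 scale.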

Sequence of UniProt Q9NX61 (Q9NX61 whole entry, looked up): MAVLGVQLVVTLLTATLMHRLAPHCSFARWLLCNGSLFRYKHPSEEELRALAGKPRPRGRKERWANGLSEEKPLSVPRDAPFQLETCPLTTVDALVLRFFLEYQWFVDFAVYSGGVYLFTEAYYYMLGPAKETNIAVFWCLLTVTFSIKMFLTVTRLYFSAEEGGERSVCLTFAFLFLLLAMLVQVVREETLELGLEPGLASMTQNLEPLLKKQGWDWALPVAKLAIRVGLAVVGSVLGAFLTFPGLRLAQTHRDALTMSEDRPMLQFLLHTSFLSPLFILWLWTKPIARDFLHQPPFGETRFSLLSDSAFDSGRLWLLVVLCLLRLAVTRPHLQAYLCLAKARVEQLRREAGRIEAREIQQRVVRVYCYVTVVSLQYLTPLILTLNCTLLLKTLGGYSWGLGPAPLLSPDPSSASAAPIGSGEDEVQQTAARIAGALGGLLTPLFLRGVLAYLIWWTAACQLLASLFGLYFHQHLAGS
Sequence of UniProt Q969T4 (Q969T4 whole entry, looked up): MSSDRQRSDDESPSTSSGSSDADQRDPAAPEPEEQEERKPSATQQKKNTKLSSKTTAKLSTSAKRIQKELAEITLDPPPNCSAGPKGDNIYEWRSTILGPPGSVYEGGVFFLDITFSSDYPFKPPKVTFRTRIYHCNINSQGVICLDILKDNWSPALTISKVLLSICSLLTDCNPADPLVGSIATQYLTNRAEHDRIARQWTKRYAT
Sequence of UniProt Q7Z5K2 (Q7Z5K2 whole entry, looked up): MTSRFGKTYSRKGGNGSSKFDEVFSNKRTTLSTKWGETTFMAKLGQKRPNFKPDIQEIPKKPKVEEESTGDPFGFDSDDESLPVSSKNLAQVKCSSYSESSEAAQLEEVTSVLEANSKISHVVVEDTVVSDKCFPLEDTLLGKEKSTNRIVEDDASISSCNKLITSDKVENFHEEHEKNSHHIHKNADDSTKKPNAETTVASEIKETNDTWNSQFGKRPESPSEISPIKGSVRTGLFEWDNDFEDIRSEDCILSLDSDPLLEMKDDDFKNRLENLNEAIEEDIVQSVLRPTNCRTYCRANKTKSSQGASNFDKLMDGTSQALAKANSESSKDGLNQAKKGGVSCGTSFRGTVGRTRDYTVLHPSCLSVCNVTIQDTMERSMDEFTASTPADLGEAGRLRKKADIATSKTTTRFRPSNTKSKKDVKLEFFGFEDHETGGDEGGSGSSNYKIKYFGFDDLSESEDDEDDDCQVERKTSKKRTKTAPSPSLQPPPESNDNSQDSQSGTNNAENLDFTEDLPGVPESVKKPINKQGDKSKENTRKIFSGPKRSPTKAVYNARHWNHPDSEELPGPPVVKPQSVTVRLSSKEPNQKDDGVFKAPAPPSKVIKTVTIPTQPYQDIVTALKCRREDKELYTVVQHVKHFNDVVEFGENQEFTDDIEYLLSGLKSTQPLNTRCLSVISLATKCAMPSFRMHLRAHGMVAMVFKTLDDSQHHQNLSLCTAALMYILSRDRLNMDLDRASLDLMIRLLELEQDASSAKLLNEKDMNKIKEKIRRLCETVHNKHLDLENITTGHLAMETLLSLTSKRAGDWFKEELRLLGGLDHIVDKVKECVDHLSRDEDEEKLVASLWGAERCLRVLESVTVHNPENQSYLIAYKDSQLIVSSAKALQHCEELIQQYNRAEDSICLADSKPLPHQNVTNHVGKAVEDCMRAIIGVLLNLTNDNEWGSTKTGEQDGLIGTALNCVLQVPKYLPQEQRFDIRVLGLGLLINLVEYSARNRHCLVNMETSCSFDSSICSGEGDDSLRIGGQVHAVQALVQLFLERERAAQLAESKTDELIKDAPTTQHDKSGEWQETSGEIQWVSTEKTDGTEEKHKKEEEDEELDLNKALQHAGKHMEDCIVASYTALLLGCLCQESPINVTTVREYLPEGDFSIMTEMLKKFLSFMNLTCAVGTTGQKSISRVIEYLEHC
Sequence of UniProt Q9UDW1 (Q9UDW1 whole entry, looked up): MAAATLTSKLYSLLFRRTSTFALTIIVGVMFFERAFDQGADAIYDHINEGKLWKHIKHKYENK
Sequence of UniProt Q96K49 (Q96K49 whole entry, looked up): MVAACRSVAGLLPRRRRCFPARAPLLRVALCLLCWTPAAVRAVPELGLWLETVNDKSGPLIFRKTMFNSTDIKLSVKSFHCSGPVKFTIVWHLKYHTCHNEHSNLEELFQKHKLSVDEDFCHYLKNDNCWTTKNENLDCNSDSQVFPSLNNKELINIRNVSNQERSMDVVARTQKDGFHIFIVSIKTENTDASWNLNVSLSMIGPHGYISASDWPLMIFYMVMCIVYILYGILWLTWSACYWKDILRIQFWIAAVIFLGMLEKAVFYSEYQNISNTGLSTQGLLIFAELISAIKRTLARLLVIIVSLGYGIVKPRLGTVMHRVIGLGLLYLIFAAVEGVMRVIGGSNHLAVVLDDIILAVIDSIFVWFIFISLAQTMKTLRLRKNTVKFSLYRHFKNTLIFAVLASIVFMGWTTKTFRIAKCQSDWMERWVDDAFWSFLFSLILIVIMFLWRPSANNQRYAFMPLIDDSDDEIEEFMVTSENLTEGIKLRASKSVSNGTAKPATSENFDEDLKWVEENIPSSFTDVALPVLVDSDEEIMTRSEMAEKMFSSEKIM
Sequence of UniProt Q9H269 (Q9H269 whole entry, looked up): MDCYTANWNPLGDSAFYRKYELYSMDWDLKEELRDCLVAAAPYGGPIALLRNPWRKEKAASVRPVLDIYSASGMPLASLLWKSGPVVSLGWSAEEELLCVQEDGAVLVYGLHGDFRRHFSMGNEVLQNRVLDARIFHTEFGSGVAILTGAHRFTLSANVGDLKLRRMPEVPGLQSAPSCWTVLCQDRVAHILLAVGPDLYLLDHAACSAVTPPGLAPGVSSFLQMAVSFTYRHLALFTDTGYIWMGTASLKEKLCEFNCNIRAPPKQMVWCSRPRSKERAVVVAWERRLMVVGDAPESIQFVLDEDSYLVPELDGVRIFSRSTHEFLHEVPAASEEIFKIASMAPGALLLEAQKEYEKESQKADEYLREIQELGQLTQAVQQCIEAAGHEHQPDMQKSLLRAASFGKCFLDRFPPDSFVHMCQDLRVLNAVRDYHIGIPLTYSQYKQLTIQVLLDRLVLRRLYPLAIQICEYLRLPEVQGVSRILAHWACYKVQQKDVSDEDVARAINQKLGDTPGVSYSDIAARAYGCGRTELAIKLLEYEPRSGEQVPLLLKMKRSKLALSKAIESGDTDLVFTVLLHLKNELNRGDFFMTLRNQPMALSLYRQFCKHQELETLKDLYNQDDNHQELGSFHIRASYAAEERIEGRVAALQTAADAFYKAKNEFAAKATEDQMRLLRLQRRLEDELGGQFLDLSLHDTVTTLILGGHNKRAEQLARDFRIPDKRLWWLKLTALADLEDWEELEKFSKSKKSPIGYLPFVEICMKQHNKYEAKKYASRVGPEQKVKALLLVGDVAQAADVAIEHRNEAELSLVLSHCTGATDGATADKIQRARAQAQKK
Sequence of UniProt Q9Y2L5 (Q9Y2L5 whole entry, looked up): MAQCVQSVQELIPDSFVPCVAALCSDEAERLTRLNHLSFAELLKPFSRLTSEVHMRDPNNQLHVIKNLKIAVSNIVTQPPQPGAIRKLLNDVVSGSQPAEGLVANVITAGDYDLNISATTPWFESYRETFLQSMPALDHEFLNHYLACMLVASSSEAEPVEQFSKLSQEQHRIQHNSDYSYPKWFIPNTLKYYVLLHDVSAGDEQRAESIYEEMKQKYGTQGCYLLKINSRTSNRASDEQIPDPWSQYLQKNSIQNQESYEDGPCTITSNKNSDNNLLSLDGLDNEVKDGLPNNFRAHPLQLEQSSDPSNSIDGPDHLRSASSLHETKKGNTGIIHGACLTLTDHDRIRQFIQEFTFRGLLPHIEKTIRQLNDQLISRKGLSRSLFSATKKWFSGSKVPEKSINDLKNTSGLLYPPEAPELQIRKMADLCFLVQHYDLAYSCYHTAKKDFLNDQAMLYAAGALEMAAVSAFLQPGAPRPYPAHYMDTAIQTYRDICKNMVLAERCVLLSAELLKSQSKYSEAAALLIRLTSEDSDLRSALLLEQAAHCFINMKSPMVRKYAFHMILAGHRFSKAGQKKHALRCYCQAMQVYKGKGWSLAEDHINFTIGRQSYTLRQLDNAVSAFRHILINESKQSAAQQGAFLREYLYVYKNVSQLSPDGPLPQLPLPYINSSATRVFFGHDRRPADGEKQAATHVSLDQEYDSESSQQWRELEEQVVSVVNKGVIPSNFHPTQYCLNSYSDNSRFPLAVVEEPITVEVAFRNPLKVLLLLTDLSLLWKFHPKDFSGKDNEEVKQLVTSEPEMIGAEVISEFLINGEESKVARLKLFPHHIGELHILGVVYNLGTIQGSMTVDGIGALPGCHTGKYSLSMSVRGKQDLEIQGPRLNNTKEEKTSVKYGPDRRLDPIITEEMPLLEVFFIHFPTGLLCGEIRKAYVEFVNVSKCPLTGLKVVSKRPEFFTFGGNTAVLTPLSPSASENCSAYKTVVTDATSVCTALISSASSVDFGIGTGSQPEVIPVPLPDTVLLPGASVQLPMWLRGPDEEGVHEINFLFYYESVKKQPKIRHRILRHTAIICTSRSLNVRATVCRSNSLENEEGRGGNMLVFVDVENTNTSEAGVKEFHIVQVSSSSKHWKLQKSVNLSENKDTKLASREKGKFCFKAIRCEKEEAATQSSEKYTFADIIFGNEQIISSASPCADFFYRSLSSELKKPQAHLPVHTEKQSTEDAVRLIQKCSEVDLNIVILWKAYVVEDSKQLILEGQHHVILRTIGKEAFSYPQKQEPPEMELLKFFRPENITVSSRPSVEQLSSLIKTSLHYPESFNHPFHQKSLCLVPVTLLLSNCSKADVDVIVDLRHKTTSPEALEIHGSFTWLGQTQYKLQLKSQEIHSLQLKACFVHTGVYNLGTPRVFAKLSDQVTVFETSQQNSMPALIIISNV
Sequence of UniProt Q9UEU0 (Q9UEU0 whole entry, looked up): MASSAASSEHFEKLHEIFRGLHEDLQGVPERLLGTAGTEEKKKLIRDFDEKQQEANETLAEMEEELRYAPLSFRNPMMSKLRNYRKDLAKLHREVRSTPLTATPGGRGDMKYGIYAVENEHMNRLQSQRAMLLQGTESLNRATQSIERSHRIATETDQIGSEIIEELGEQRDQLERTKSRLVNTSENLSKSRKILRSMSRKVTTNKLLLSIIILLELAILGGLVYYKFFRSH

log2 fold change, inactive:
VTA1 (UniProt Q9NP79) 0.054
UBE4B isoform 4 (UniProt O95155) 0.02
USO1 isoform 2 (UniProt O60763) 0.032
VPS16 (UniProt Q9H269) 0.189
WAPL isoform 3 (UniProt Q7Z5K2) 0.198
VTI1A (UniProt Q96AJ9) -0.016
VPS8 (UniProt Q8N3P4) -0.004
UFL1 (UniProt O94874) 0.063
UTP4 (UniProt Q969X6) -0.002
UTP14A (UniProt Q9BVJ6) -0.04
UGGT1 (UniProt Q9NYU2) 0.047
VPS18 (UniProt Q9P253) 0.009
UBA6 0.052
TMEM161A (UniProt Q9NX61) 0.083
TNFRSF10A (UniProt O00220) -0.011
TRMT61A (UniProt Q96FX7) 0.005
TRAPPC8 (UniProt Q9Y2L5) 0.051
UBE2S (UniProt Q16763) 0.072
UBE2E3 (UniProt Q969T4) 0.063
UCHL5 (UniProt Q9Y5K5) 0.08
VTI1B (UniProt Q9UEU0) -0.001
TNPO1 (UniProt Q92973) 0.033
UQCR10 (UniProt Q9UDW1) 0.045
TMEM87B (UniProt Q96K49) 0.021
